Rows were chosen to be rich in hits. Some 11% of all compounds tested hit in one or more screens of this group.
ALDH1A1 block = ALDH1A1 (human) enzyme inhibition; P00352; Purified ALDH1A1, NADH fluorescence, propionaldehyde substrate; Potency, µM (doses to about 75.3 µM), inactives show at the top dose activity, negative = inhibition, actives largely listed as inhibitors; 220,000 compounds, 7.3% hits; AID 1030;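 note: potency is the fitted concentration of half-maximal effect; plate controls were no enzyme wells and a reference inhibitor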
Target sequence (P00352 whole entry, looked up): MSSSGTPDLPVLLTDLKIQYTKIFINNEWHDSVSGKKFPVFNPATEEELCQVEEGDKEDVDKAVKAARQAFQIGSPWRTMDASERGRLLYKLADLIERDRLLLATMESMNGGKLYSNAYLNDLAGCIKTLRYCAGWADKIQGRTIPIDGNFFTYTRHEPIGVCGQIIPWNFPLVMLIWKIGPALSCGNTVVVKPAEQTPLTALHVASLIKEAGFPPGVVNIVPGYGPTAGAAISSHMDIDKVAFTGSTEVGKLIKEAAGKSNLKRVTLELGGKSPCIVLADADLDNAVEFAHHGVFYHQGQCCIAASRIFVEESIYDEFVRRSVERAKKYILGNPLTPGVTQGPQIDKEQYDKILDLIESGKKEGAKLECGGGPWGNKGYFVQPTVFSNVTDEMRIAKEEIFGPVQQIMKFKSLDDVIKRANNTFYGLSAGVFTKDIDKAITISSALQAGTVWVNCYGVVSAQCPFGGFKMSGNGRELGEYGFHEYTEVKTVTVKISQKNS
IMPase Li inh = cell-permeable IMPase inhibitors with lithium potentiation | CHO-M1 cells, IP1 TR-FRET (IP-One), carbachol + lithium | Potency, µM (top dose mostly 59.4 µM), without a hit: top-dose activity, negative = IMPase inhibition, actives largely listed as inhibitors | 210,000 compounds, 0.35% hits; active = well fitted curve in the direction sought with a large enough effect; inconclusive = small, poorly fitted or top-dose-only effect, or another doubt; inactive = no such curve, though single readings can be large; an effect the other way counts as inactive or inconclusive;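 note: IP1 builds up when IMPase is blocked and the TR-FRET signal falls; potency is the fitted concentration of half-maximal effect; plate controls were basal vehicle for no effect and high inhibitor control for full effect; nearly all actives have a fitted effect of over 50% in size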
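IP1 accumulation measured by competitive TR-FRET in lysed CHO-M1 cells after 30 min compound exposure at 37C, with a small lithium addition to potentiate weak responses. Hill-equation AC50 from ratio and donor-channel data.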
HPGD inh = inhibitors of human 15-hydroxyprostaglandin dehydrogenase (HPGD) | 150,000 compounds, 4.3% hits | purified HPGD, NADH fluorescence kinetic, PGE2 substrate | Potency, µM, without a hit: at the highest dose activity change, negative = inhibition, usual class: inhibitors | AID 894; note: potency is the fitted concentration of half-maximal effect
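20 nM HPGD preincubated 15 min at room temperature with compound in 50 mM Tris-HCl pH 8, 0.01% Tween 20. Started with 1 mM NAD+ and 30 uM prostaglandin E2; NADH fluorescence (360/450 nm) read 5 times over 30-s intervals, last minus first.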
PNC inhibitor = blocks assembly of the perinucleolar compartment; PC3M PTB-GFP, PNC prevalence imaging, 16 h; stronger effect = lower value; activity change (PNC), negative = inhibition, % at 10 µM; 140,000 compounds, 3.1% hits; AID 2417;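 active = readout at or below -70, meaning at least 70% loss of cells showing the perinucleolar compartment, a nuclear body marking cancer cells; inconclusive = readout between -30 and a set limit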;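 note: plate controls were DMSO wells for no effect and camptothecin positive control wells for full effect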
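PC3M cells stably expressing PTB-GFP, 750–1000 cells/well, treated 16 h at 37 °C with compound (23 nl of library stock), in duplicate. After paraformaldehyde fixation and Hoechst stain, imaged at 20x; PNC prevalence scored by image analysis.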
ALOX12 inhib = blocks human 12-lipoxygenase activity. P18054. purified 12-hLO, xylenol orange hydroperoxide absorbance. Potency, µM (titrated, usually from 57.1 µM), for inactives: at the highest dose activity change, negative = inhibition, actives largely listed as inhibitors. 150,000 compounds, 0.12% hits; active = well fitted curve in the direction sought with a large enough effect; inconclusive = small, poorly fitted or top-dose-only effect, or another doubt; inactive = no such curve, though single readings can be large; an effect the other way counts as inactive or inconclusive; note: potency is the fitted concentration of half-maximal effect; nearly all actives have a fitted effect of over 55% in size
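Hydroperoxide formation by human 12-lipoxygenase from 40 uM arachidonic acid was followed colorimetrically via ferric-xylenol orange complex, using the 573/405 nm absorbance ratio. Enzyme concentration was 150 nM, with 30 min reaction at room temperature.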
IMPase inh = cell-permeable inhibitors of inositol monophosphatase (IMPase); CHO-M1 cells, IP1 accumulation, HTRF TR-FRET ratio; inhibition (IP1 accumulation), % at 46.1 µM; 120,000 tested, under 10 active; P97697; AID 901; active = well fitted curve in the direction sought with a large enough effect in the signal ratio, not every such curve was filed as active; inconclusive = small, poorly fitted or top-dose-only effect, or a change in a side signal; inactive = no such curve, though single readings can be large or run the other way; the % refers to the signal ratio;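 note: cells stimulated with carbachol in lithium chloride buffer; plate controls were DMSO basal wells for no effect and reference inhibitor wells for full effect; higher means more IMPase inhibition seen as more IP1 and lower FRET ratio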
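The IP-One HTRF competitive assay in carbachol-stimulated CHO-M1 cells quantifies cellular IP1. Compounds spanned up to 46 uM final, and activity is expressed as AC50 from concentration-response fits of the ratio and donor data.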
An asterisk follows results filed as active; ? = inconclusive; . = no result shown; [ ] = remark or other dose. Unless noted, calls come from the whole dose curve; as a rule, active = well fitted inhibition curve with a large enough effect (not every such curve was filed as active); inconclusive = small, poorly fitted or top-dose-only effect, or another doubt; inactive = no such curve, though single readings can be large or run the other way. Unless noted, % is set by controls: 0 for no effect and ±100 for the full control effect.

SMILES	ALDH1A1 block	IMPase Li inh	HPGD inh	PNC inhibitor	ALOX12 inhib	IMPase inh
Cc1ccccc1NC(=O)c1c(C)nc(SCC(=O)OCc2ccccc2)c(C#N)c1-c1ccc(F)cc1	?	9%	-24%	-6	1%	-5
CCCOc1cccc(C2c3c(oc4ccc(F)cc4c3=O)C(=O)N2c2nc(C)c(C(C)=O)s2)c1 (stereo not given)	.	.	.	.	.	2
CCOC(=O)c1c(NC(=O)c2ccc(Br)o2)sc(C)c1CC	?	4%[38.3 µM]	?	-9	-4%	?
O=C(CN1CCN(C(=O)N2CCOCC2)CC1)Nc1ccc(Br)cc1	18µM*	-10%[38.3 µM]	-7%	20	-5%	1
CCO	?	14%	-5%	.	3%	.
CCc1cc(C(=O)OC)c(NC(=O)CCC(=O)O)s1	18µM*	3%	13µM*	-27	0%	-2
CCCCC[C@H](O)/C=C/C=C\C=C\C=C\[C@@H](O)[C@@H](O)CCCC(=O)O	10%	-5%	1%	.	-2%	.
COc1ccc(-c2oc3c(CC=C(C)C)c(O[C@H]4OC(CO)C(O)C(O)C4O)cc(O)c3c(=O)c2O[C@@H]2OC(C)C(O)C(O)C2O)cc1 (stereo not given in full)	5%	.	-7%	.	-4%	.
Cc1ccc(S/C=C\C(=O)c2ccccc2)cc1	20µM*	2%[38.3 µM]	-21%	?	5%	2
COc1cccc(-c2nnc3sc(-c4ccco4)nn23)c1	28µM*	?	?	22	1%	4
C=CCN=C1NN=C(c2cc(C)n(CCOC)c2C)CS1	?	10%	-20%	?	-1%	.
O=C1COc2ccc(C(=O)CSc3nnc(Cc4cccs4)n3-c3ccccc3)cc2N1	3.2µM*	32%[38.3 µM]	-26%	?	-5%	5
CC1CCCCC1NC(=O)c1cn(C)c2ccc(S(=O)(=O)N3CCCC3)cc2c1=O (stereo not given)	13µM*	1%[38.3 µM]	-2%	-15	2%	5
Cc1cc(C)nc(N2CCCC(C(=O)Nc3nnc(C(C)C)s3)C2)n1 (stereo not given)	-5%	4%	-11%	-100*	-2%	-6
O=C(Cn1ncc(N2CCOCC2)c(Cl)c1=O)c1ccc(Cl)cc1	-7%	6%	.	.	.	.
O=C(CNS(=O)(=O)c1ccccc1Br)OCC(=O)N1CCc2ccccc21	2%	8%[38.3 µM]	4%	-1	-4%	8
COc1cc2c(cc1OC)C(c1cc3ccccc3oc1=O)=NC(C)(C)C2	-1%	2%	?	317	-4%	5
Cc1cc(Cl)ccc1OC(C)C(=O)Nc1ccccc1N1CCOCC1 (stereo not given)	3%	8%	-4%	-104*	-5%	7
CC(C)CNC(=O)C1CCN(Cc2ccc(OCc3ccccc3)cc2)CC1	3%	10%	1%	35	-2%	.
COc1ccc(NC(=O)/C(C#N)=C\c2ccc(N3CCOCC3)o2)cc1	?	18%	.	.	.	.
CC(=O)NCCNc1ncnc2ccc(-c3ccccc3C(F)(F)F)cc12	-8%	-3%	.	.	.	.
COc1ccc(C=O)cc1COc1ccc(C)cc1[N+](=O)[O-]	10µM*	8%[38.3 µM]	-23%	?	-20%	4
CC(=O)OCC(OC(C)=O)C(OC(C)=O)C(OC(C)=O)C(OC(C)=O)C(COC(C)=O)OC(C)=O (stereo not given)	11%	-4%	-9%	.	-1%	.
COC(=O)c1c(NC(=O)/C(C#N)=C/c2ccc(OC)cc2)sc2c1CCC2	.	.	.	.	.	-11
O=C(Nc1nnc(COc2ccc(Cl)cc2)s1)C1CCCO1 (stereo not given)	10µM*	6%	18µM*	?	-2%	-3
CN(C)C/C(Cl)=C(\Cl)c1ccccc1	7.1µM*	-1%[38.3 µM]	-23%	?	-1%	-3
Oc1sc(C=Nc2ccccc2)c2ccccc12	22µM*	38%[38.3 µM]	-24%	26	?	1[1.84 µM]
